Results published in PubChem BioAssay AID540259 (Broad Institute, 2011).
Potency and affinity values are given separately. Active and inactive are the calls of the source.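 How the source made its calls: active means cell killing, meaning signal decrease, with fitted half-maximal dose at or below ten times the top valid tested dose; inconclusive means poor fit, or flat curve with 30 to 70% signal loss; inactive means the rest.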

Assay: ATP-based viability loss in HeLa cells – cell-based, CellTiter-Glo luminescence, cherry-pick samples, cytotoxicity control for MITF activator project, dose response (AID 540259)
Details: 24 h; series mostly up to 35 µM

COC(=O)c1ccc(-c2ccc(Cl)cc2)nc1C
outcome: inactive

CCC(C)NC(=O)c1cn(-c2cccc(C)n2)cn1 (configuration not stated)
outcome: inactive

Cc1[nH]n(-c2cccc(Cl)c2)c(=O)c1C=NCC(C)C
outcome: inactive

CCCn1nnc(NC(=O)c2ccc(-c3ccccc3)cc2)n1
outcome: inactive

COC(=O)c1cc(-c2ccc(OC)cc2)n[nH]1
outcome: inactive

Cc1ccccc1-c1nc(Cc2ccccc2)no1
outcome: inactive

CC(=O)c1cccc(NC(=O)c2cc3nc(C)cc(C)n3n2)c1
outcome: inactive

O=C(NCc1ccccn1)Nc1ccc(Br)cc1Cl
outcome: inactive

COc1ccc(-c2cn(CC3CCCCC3)nn2)cc1
outcome: inactive

Cn1ccs/c1=N\C(=O)Nc1ccccc1
outcome: inactive

CN(c1ccccc1)c1nc2ccsc2c(=O)s1
outcome: inactive

COc1cc(/C=C/c2nc3ccccc3c(=O)[nH]2)ccc1OC(F)F
outcome: inactive

Nc1nc2ccccc2cc1-c1cccs1
outcome: inactive

ClCCn1cnc2c(SCc3ccccc3)ncnc21
outcome: inactive

CC(=O)NCCC1CCCCN1C(=O)c1cc(COc2cc(C)ccc2C)on1 (configuration not stated)
outcome: inactive

O=C(N/N=C/c1ccccn1)c1c[nH]c2ccccc12
outcome: inactive

CCc1cccc(NC(=O)c2sc3nc4n(c(=O)c3c2C)CCC4)c1
outcome: inactive

COc1ccc2sc(NCc3ccccc3)nc2c1
outcome: inactive

COc1ccccc1/C=C/C=N/n1c(-c2ccccn2)n[nH]c1=S
outcome: inactive

O=C(CCCc1ccccc1)c1ccccc1
outcome: inactive

COC(=O)Cc1ccc(NC(=O)c2ccc(C)c(C)c2)cc1
outcome: inactive

Cc1nc2cc3nc(C)sc3cc2s1
outcome: inactive

Cc1ccc(-c2csc(C(C#N)=C3CCCC3)n2)cc1
outcome: inactive

CCCC(=O)N/C(N)=N/c1nc2ccccc2o1
outcome: inactive

C/C(=C\C(=O)c1cccnc1)Nc1ccc(C)c(C)c1
outcome: inactive

COC(=O)c1ccc(Nc2ncnc3sccc23)cc1
outcome: inactive

Fc1ccccc1Nc1nc2ccccc2o1
outcome: inactive

Cc1ccc(C(=O)Cn2nnc3ccccc32)cc1C
outcome: inactive

COc1cccc(CNc2nc3ccccc3n2C)c1O
outcome: inactive

Oc1cccc(-c2nc3ccc4ccccc4c3c3c2CCC3)c1
outcome: inactive

O=C(c1cc(COc2ccc(F)cc2Cl)on1)N1CCCCCC1
outcome: inactive

CSCC[C@H](NC(=O)[C@@H]1Cc2ccccc2CN1)C(=O)NC[C@H]1CC[C@H](C(=O)O)CC1
outcome: inactive

COC(=O)c1ccc(N=NN2CCCCC2)cc1
outcome: inactive

O=c1[nH]c(Cc2cccs2)nc2scc(-c3ccc(Cl)cc3)c12
outcome: inactive

NC(=O)c1ccc(-c2noc(-c3cccc(Cl)c3)n2)cc1
outcome: inactive

CCC(=O)c1ccc(OCc2ccccc2)c(OC)c1
outcome: inactive

Cn1cc(Br)c(C(=O)N/N=C/c2cc3c(cc2Cl)OCO3)n1
outcome: inactive
